Screens (PubChem BioAssay)
HepG2 viability: HepG2 cytotoxicity, counter-screen for TGF-b inhibitors | HepG2 CAGA-GFP viability, ATP luminescence, 18 h | Potency, µM (series often up to 46.1 µM), inactives show at the highest dose activity change, negative = cytotoxicity, usual class: cytotoxic | 410,000 tested, 0.76% active
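HepG2 CAGA-GFP cells (1000/well, DMEM with 1% FBS) received compound, then TGF-beta at 500 pg/mL final, and were incubated 18 hours at 37 degrees C. Viability was read by CellTiter-Glo luminescence. Media-only wells were set as complete cell-killing and DMSO as no toxicity.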
TGFb SMAD3 inh: TGF-b pathway inhibition; HepG2 CAGA-GFP TGF-b/SMAD3 reporter, GFP fluorescence, 18 h; TGF-beta stimulated, 500 pg/mL final; AID 588855; 410,000 tested, 1.2% active; Potency, µM (titrated, usually from 46.1 µM), inactives show at the top dose activity, negative = inhibition, actives largely listed as inhibitors; further: on the % scale 0 is the no-effect control and ±100 the full control effect; nearly all actives have a fitted effect of over 65% in size
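Read-out: total well GFP (ex488/em500-530) summed from mean per-cell fluorescence. Cells: HEPG2 CAGA-GFP, 1% FBS DMEM, 18 h at 37 degrees C with 500 pg/mL final TGF-beta. Unstimulated wells served as the full-inhibition control; stimulated DMSO wells = 0%.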
HT1080NT lethal: kills 2HG-producing HT-1080-NT fibrosarcoma cells; AID 686970; HT-1080-NT fibrosarcoma viability, CellTiter-Glo ATP luminescence, 48 h; Potency, µM (doses to about 46.1 µM), for the others: at the highest dose activity, negative = less viability, usual class: cytotoxic; 360,000 tested, 1.6% active;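 further: NT is the 2HG producing partner of a matched IDH1 knockdown line; 0% = DMSO-treated cells and -100% = media-only wells without cells; nearly all actives have a fitted effect of over 55% in size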
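Toxicity toward the 2HG-producing NT line was scored as %Activity, normalised to DMSO and no-cell wells, from CellTiter-Glo luminescence after 48 hours' treatment.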
DT40 TDP1 CPT: DT40-hTDP1 cell growth loss with CPT. Potency, µM (highest dose often 46.2 µM), inactives show top-dose activity change, negative = growth inhibition, usual class: inhibitors. AID 686979. 420,000 tested, 12% active. chicken DT40 Tdp1-/-;hTDP1 cells + 20 nM CPT, ATP luminescence, 48 h; further: on the % scale 0 is the no-effect control and ±100 the full control effect; nearly all actives have a fitted effect of over 55% in size
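Chicken DT40 Tdp1-/- cells complemented with human TDP1, 400 cells/well, exposed to compounds plus 20 nM camptothecin for at least 48 h at 37 C; viability read as ATP content by CellTiter-Glo luminescence.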
TDP1 cell noCPT: qHTS for Inhibitors of human tyrosyl-DNA phosphodiesterase 1 (TDP1): qHTS in cells in absence of CPT; DT40 Tdp1-/- hTDP1 cells, no CPT, ATP luminescence, 48 h; Potency, µM (highest dose often 46.2 µM), for the others: at the highest dose activity change, negative = growth inhibition, actives largely listed as inhibitors; 420,000 tested, 15% active; further: on the % scale 0 is the no-effect control and ±100 the full control effect; nearly all actives have a fitted effect of over 55% in size
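Readout: luminescence from CellTiter-Glo after 30 min in the dark at RT. Cells: DT40 Tdp1-/- with stable hTDP1, 400/well. Exposure: compounds alone, ≥48 hr, 37 °C.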
HT1080 IDH1KD tx: HT-1080 IDH1 knockdown cell toxicity (counter line); HT-1080 IDH1 knockdown viability, ATP luminescence, 48 h; Potency, µM (doses to about 46.1 µM), without a hit: at the top dose activity, negative = toxicity, actives largely listed as cytotoxic; 360,000 tested, 2% active;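 further: 0% = DMSO wells and -100% = cell-free medium wells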
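CellTiter-Glo luminescence after 48 h compound exposure at 37 degrees C of IDH1-knockdown HT-1080 cells in 5% FBS RPMI. %Activity scaled between DMSO wells and cell-free media wells, with curves fitted and assigned curve classes.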
Numbers without * were called inactive; u = inconclusive; x = no result shown; [ ] = dose if it differs, or a comment. Most compounds without a hit are left out; they make up all but 17% or so of the library. The call rests on the fitted dose curve; in most records, active means well fitted curve in the direction sought with a large enough effect; inconclusive means small, poorly fitted or top-dose-only effect, or another doubt; inactive means no such curve, though single readings can be large; an effect the other way counts as inactive or inconclusive. Potency means the concentration at half of the fitted maximal effect.

SMILES	HepG2 viability	TGFb SMAD3 inh	HT1080NT lethal	DT40 TDP1 CPT	TDP1 cell noCPT	HT1080 IDH1KD tx
Cc1cccnc1NC(=O)CN1C(=O)c2ccccc2S1(=O)=O	2%	0%	1%	8%	2%	7%
CC(C)(C)c1cc(C(=O)NN)n(Cc2ccc(F)cc2)n1	-9%	-1%	-2%	-20%	-18%	-2%
COc1ccccc1N=Cc1nc(-c2ccccc2)oc1OC(C)=O	-25%	-3%	-15%	u	u	-5%
CCOc1ccc(NC(=O)CN(C)C(=O)CCc2ccccc2Cl)cc1OCC	-3%	-13%	1%	-5%	-2%	2%
COCC(C)N1C(=O)Cc2c1nc(N)c1c(N)nc(N3CCN(c4ccccc4F)CC3)c(C#N)c21 (stereo not drawn)	7%	11%	4%	u	26µM*	-19%
COc1cc(/C=C/C(=O)OCC(=O)c2ccc(OC(F)F)cc2)ccc1O	-30%	-19%	-19%	u	15µM*	u
COc1ccc(NC(=O)c2sc3nc(C)nc(N4CCN(c5ccccn5)CC4)c3c2C)cc1Cl	-1%	-3%	-10%	u	21µM*	2%
Cn1c(N)c(C(=O)COC(=O)c2ccccc2C(=O)c2ccccc2)c(=O)n(C)c1=O	-6%	2%	-1%	u	-4%	-2%
O=C(C1=C(O)C(=O)N(CC2CCCO2)C1c1ccc(Cl)cc1Cl)c1ccco1 (stereo not drawn)	-8%	10%	-13%	u	u	-10%
CCCCn1c(CN2CCN(c3cccc(Cl)c3)CC2)nc2c1c(=O)[nH]c(=O)n2C	-40%	u	5µM*	3.3µM*	3.3µM*	3.5µM*
O=C(Cc1ccccc1)NNC(=S)NC(=O)c1cccs1	-26%	-18%	-27%	u	u	u
O=C(CCl)Nc1cn(-c2ccccc2)nc1-c1ccc(F)cc1	-90%	u	8.2µM*	4.6µM*	3.7µM*	4.6µM*
CC(C)OCCCN1C(=O)c2[nH]nc(-c3ccccc3O)c2C1c1ccc(OCc2ccccc2)cc1 (stereo not drawn)	-95%	u	x	15µM*	12µM*	x
COC1=C(Br)C(=O)c2nc(C)ccc2C1=O	-43%	u	-5%	0.65µM*	0.58µM*	-22%
CCNc1ncc2nc(C)c(=O)n(C[C@H]3CCCO3)c2n1	x	x	x	u	-17%	x
Cc1cc(NC(=O)c2cc(-c3cccs3)nc3ccccc23)no1	0%	2%	u	21µM*	26µM*	u
COc1ccc(S(=O)(=O)n2nc(-c3ccco3)nc2NCc2ccc(N(C)C)cc2)cc1	-32%	-17%	x	u	u	x
O=C(/C=C/c1cccc(O)c1)c1ccc(N2CCOCC2)cc1	-38%	u	-7%	u	15µM*	-28%
CCOC(=O)c1c(NC(=O)C(C)S(=O)(=O)c2cn(CC)c3ccccc23)sc2c1CCCC2 (stereo not drawn)	-24%	-20%	4%	u	6.5µM*	-6%
C=CCN(C(=O)CCC(=O)O)C1CC(=O)N(c2ccc(OC)cc2)C1=O (stereo not drawn)	11%	23%	14%	3%	-2%	17%
Cc1ccccc1-n1cnc2c(sc3nc(N4CCOCC4)c4c(c32)CCCC4)c1=O	1%	16%	u	18µM*	15µM*	u
CCOC(=O)c1cnc2ccc(Cl)cc2c1Nc1ccc(OCC)cc1	-21%	9%	x	u	u	x
COc1cccc(-c2nc3c(c(=O)[nH]c(=O)n3Cc3ccccc3)n2CCO)c1OC(F)F	-12%	11%	-4%	12%	-2%	13%
Cc1ccc(NC(=O)C2CCCN2S(=O)(=O)c2ccc3nc(-c4ccccc4)[nH]c3c2)cc1F (stereo not drawn)	-42%	u	x	18µM*	10µM*	x
O=c1oc2ccccc2nc1/C=C(O)/C=C/c1ccc(F)cc1	10%	-5%	3%	9.2µM*	15µM*	1%
SMILES	HepG2 viability	TGFb SMAD3 inh	HT1080NT lethal	DT40 TDP1 CPT	TDP1 cell noCPT	HT1080 IDH1KD tx
COc1ccc(C2=CC(=O)CC(c3ccc(OC)cc3)C2)cc1 (stereo not drawn)	-19%	-5%	-15%	8%	u	7%
CCC1CC=CC2C1C(=O)N(Cc1ccccc1)C2c1cccc([N+](=O)[O-])c1 (stereo not drawn)	-78%	10µM*	x	x	x	x
Cc1cccc(C)c1NC(=O)c1cc(S(=O)(=O)N2CCCc3ccccc32)ccc1F	-5%	-15%	x	10µM*	4.1µM*	x
CCOC(=O)c1c(NC(=O)CSc2nnnn2CC)sc(C)c1C	-15%	-2%	-12%	u	u	-5%
CCOc1cc(CNC(=O)CSc2n[nH]c(-c3ccccc3)n2)cc(OCC)c1OCC	-34%	u	x	21µM*	u	x
c1ccc(CNCCCn2cnc3c(OCc4ccccc4)ncnc32)cc1	-8%	17%	-2%	29µM*	23µM*	-11%
O=C(CSc1ccc(Cl)cc1)Nc1nnc(-c2ccco2)o1	-20%	-16%	2%	u	u	-15%
COc1ccc(-c2[nH]c(-c3ccc4c(c3)OCO4)nc2-c2ccccc2)cc1	-26%	u	u	u	u	u
CC(Sc1ccc(S(=O)(=O)N2CCOCC2)cn1)c1ccccc1Cl (stereo not drawn)	5%	-10%	-17%	u	29µM*	-12%
Cc1ccc(NC(=O)c2ccc(C#CC3(O)CCCCC3)cc2)cc1C	-30%	-1%	6%	23µM*	16µM*	3%
CCOC(=O)N1CCN(S(=O)(=O)/C=C/c2ccccc2)CC1	-14%	-17%	-2%	-26%	-12%	-14%
COc1cc(CN2C(=O)C(Cc3ccccc3)ON=C2c2ncccc2C)cc(OC)c1 (stereo not drawn)	-2%	1%	0%	u	u	1%
CCC(=O)N1CCCC1(C)C(=O)Nc1ccc2nc(C)ccc2c1 (stereo not drawn)	7%	-3%	14%	-17%	7%	u
CC(=O)c1ccc(NC(=O)COC(=O)/C=C/c2cccs2)cc1	17%	-11%	4%	u	u	-1%
CCOC(=O)c1sc(NC(=O)c2nc3ncccn3n2)c(C(=O)OC)c1C	-12%	-22%	x	7%	-20%	x
